# Rows were chosen to be rich in hits. Some 0.47% of all compounds tested hit in one or more screens of this group.
# AID inh: activation induced cytidine deaminase inhibition | Q9GZX7 | AID deamination FRET fluorescence, UDG-coupled, 4 h | Potency, µM (top dose mostly 115 µM), actives largely listed as inhibitors | 91,000 tested, 0.32% active | AID 1347428; also: nearly all actives have a fitted effect of over 25% in size
# UDG counter: UDG inhibition counter-screen; FRET deamination/UDG coupled assay, UDG read, 4 h; Potency, µM (titrated, usually from 115 µM), for inactives: at the highest dose activity change, negative = inhibition, hits mostly inhibitors; 91,000 tested, 0.14% active; also: nearly all actives have a fitted effect of over 65% in size
# The depositor's hits bear a star; i = inactive; ? = inconclusive. Calls follow the shape of the dose curve; as a rule, active = well fitted curve in the direction sought with a large enough effect; inconclusive = small, poorly fitted or top-dose-only effect, or another doubt; inactive = no such curve, though single readings can be large; an effect the other way counts as inactive or inconclusive. % is scaled to controls: 0 for no effect and ±100 for the full control effect; potency is read from the fitted curve at half-maximal effect.
SMILES,AID inh,UDG counter
Cc1cc(C[N+](C)(C)C)oc1C,i,-8%
O=[N+]([O-])/C=C\c1ccc2c(c1)OCO2,i,4%
CCc1ccc2[nH]c(C)c(CCN)c2c1,i,6%
O=c1oc2ccccc2c(O)c1C(c1ccccc1)c1c(O)c2ccccc2oc1=O,45µM*,13%
CCOC(=O)C1=C(C)OC(N)=C(C(=O)OC)C12C(=O)Nc1cc(Br)ccc12 (centres undefined),i,-11%
COc1ccc(OC)c(C(c2c(O)c3ccccc3oc2=O)c2c(C)n(C)n(-c3ccccc3)c2=O)c1 (centres undefined),i,-3%
O=c1oc2ccccc2c(O)c1C(c1cccc(O)c1)c1c(O)c2ccccc2oc1=O,50µM*,-3%
CC12CNCC(C)(CNC1)C2=O,?,50µM*
CC(N)Cc1ccc(N(C)C)cc1 (centres undefined),i,-11%
OC(CN(Cc1ccccc1)Cc1ccccc1)c1ccc2cc[nH]c2c1 (centres undefined),i,-9%
COc1ccccc1-n1c(/C=C/c2ccccc2)nc2ccccc2c1=O,i,0%
CC(C(=O)c1c[nH]c2ccccc12)N(Cc1ccc(F)cc1)C1CC1 (centres undefined),i,3%
NCC(O)c1cc(O)c(O)cc1F (centres undefined),50µM*,-4%
COc1ccc(-n2c(/C=C\c3ccccc3F)nc3ccccc3c2=O)c(OC)c1,?,79µM*
Cc1c(C(c2ccc(O)cc2)c2c(O)c3ccccc3oc2=O)c(=O)n(-c2ccccc2)n1C (centres undefined),i,4%

# Bioassay records from PubChem.
